# Data reported in the supplement of paper PMC7156485.
# Several values for one entry are separate records, joined by “and”; a condition that tells them apart may be missing. Equal entries are not always repeated. ± gives the standard deviation of the averaged measurements.
# Key:
# Settings in all cases: concentration: 10 µM; 24 h
# HCC1569 [1] = test: cell number relative to DMSO (% of DMSO); higher = more cells (less growth inhibition / toxicity)
# In short: (§1)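 Compounds were applied at 10 µM for 24 h at 37 °C, in triplicate, to HCC1569 and TDF cells. The cells were then fixed and stained for H1.0, and nuclei were counterstained with DAPI. Nuclear H1.0 intensity or cell number is reported relative to the plate control as a percent, taking the median of replicates. Smoothing for positional effects was applied to HCC1569 values only.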
# TDF [2] = test: as above
# In short: as §1
# TDF [3] = test: H1.0 immunofluorescence intensity relative to DMSO (% of DMSO); higher = stronger H1.0 induction, active = 120 or more
# In short: as §1
# HCC1569 [4] = test: H1.0 immunofluorescence intensity relative to DMSO (% of DMSO); higher = stronger H1.0 induction, active = 140 or more
# In short: as §1
# 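Throughout, for H1.0 immunofluorescence intensity relative to DMSO: TDF is a line of transformed human dermal fibroblasts of mesenchymal origin.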
# 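Throughout, for cell number relative to DMSO: TDF denotes transformed human dermal fibroblasts of mesenchymal origin.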
SMILES,cell number (HCC1569 [1]),cell number (TDF [2]),H1.0 immunofluorescence intensity (TDF [3]),H1.0 immunofluorescence intensity (HCC1569 [4])
Cc1cc(C)c(C=C2C(=O)Nc3ccccc32)[nH]1,102,108 and 105,94.2 (inactive) and 92.7 (inactive),115 (inactive) and 103 (inactive)
CCC1C(=O)OCC1Cc1cncn1C.Cl (centres undefined) [Pilocarpine.HCl],102 ± 2.4,94.48 ± 0.24,97.6 (inactive),102 (inactive)
O.O.O=c1c(O)c(-c2ccc(O)c(O)c2)oc2cc(O)cc(O)c12,90.7,89.7,101 (inactive),116 (inactive)
O=C1NC(=O)c2cc(Nc3ccc(F)cc3)c(Nc3ccc(F)cc3)cc21,93.4,110,93.4 (inactive),133 (inactive)
CC1(C)CCCC2(C)C1CCC1(C)OC(=O)CC12 [(3aR)-(+)-Sclaerolide],99,105,92.9 (inactive),84.9 (inactive)
CCC(NC(C)C)C(O)c1ccc(O)c2[nH]c(=O)ccc12.Cl (centres undefined) [Procaterol.HCl],101,105,83.2 (inactive),112 (inactive)
O=C1c2c(O)ccc(O)c2C(=O)c2c(NCCNCCO)ccc(NCCNCCO)c21 [Mitoxantrone],53.2 ± 8.2,3.71 ± 2.7,2090 (active),120 (inactive)
CC(C=CC1=C(C)CCCC1(C)C)=CC=CC(C)=CC(=O)Nc1ccc(O)cc1 [4-Hydroxyphenylretinamide],89.9,112,95.7 (inactive),120 (inactive)
Nc1cc(-c2ccncc2)c[nH]c1=O [amrinone],99.8,105,100 (inactive),114 (inactive)
CCCCCOc1ccccc1C(O)CC#CCCCC(=O)OC (centres undefined),103,106,93 (inactive),89.2 (inactive)
COCc1nc2c([nH]1)c(=O)n(C)c(=O)n2CC(C)C [8-Methoxymethyl-3-isobutyl-1-methylxanthine],104,110,92.4 (inactive),93.2 (inactive)
NC(N)=NN=Cc1c(Cl)cccc1Cl [Guanabenz],98.5,91.9,98.2 (inactive),118 (inactive)
Cl.N[C@@H](Cc1cnc[nH]1)C(=O)O [L-Histidine hydrochloride],101,109,99 (inactive),95.8 (inactive)
CC(C)Nc1cccnc1N1CCN(C(=O)c2cc3cc(NS(C)(=O)=O)ccc3[nH]2)CC1.CS(=O)(=O)O [Delavirdine mesylate],101,102,99.1 (inactive),110 (inactive)
CNC(C)C1CCC(N)C(OC2C(N)CC(N)C(OC3OCC(C)(O)C(NC)C3O)C2O)O1 (centres undefined) [Gentamycin],100,95.4,95 (inactive),117 (inactive)
Cc1[nH]c(C=C2C(=O)Nc3ccc(S(=O)(=O)Cc4c(Cl)cccc4Cl)cc32)c(C)c1C(=O)N1CCCC1CN1CCCC1 (centres undefined),75.3,22.8,133 (active),204 (active)
CON(C)C(=O)[C@H](O)[C@H](Cc1ccccc1)NC(=O)c1cc2cc(Cl)ccc2[nH]1,103,110,88.1 (inactive),103 (inactive)
COc1cc2ncnc(Nc3ccc(O)cc3)c2cc1OC,100,115,89 (inactive),96.6 (inactive)
CC(C)C[C@H](NC(=O)C(O)[C@H](N)Cc1ccc([N+](=O)[O-])cc1)C(=O)O.Cl (some centres undefined),104,104,95.3 (inactive),93.9 (inactive)
COc1ccc(-c2ccc3cc(C(=O)O)ccc3c2)cc1C12CC3CC(CC(C3)C1)C2 [Adapalene],85.4,88.7,99.5 (inactive),102 (inactive)
O=C(C=Cc1ccc(O)c(O)c1)c1ccc(OC2OC(CO)C(O)C(O)C2O)c(O)c1O (centres undefined) [Marein],99.4,108,92 (inactive),91.5 (inactive)
O=C(O)c1cc(=O)cc(C(=O)O)[nH]1 [Chelidamic acid],98.8,109,90 (inactive),96.3 (inactive)
Cl.OC(CCN1CCCCC1)(c1ccccc1)C1CCCCC1 (centres undefined) [Trihexyphenidyl hydrochloride],103,104,94 (inactive),75.4 (inactive)
C[N+](C)(C)CCO.[Br-] [Choline bromide],104,108,96.9 (inactive),98 (inactive)
Cl.Nc1cc(Cl)c(NC2=NCCN2)c(Cl)c1 [p-Aminoclonidine hydrochloride],100,114,97.1 (inactive),88.3 (inactive)
NC(CS(=O)O)C(=O)O [L-Cysteinesulfinic Acid],102,113,96.7 (inactive),92.3 (inactive)

SMILES,cell number (HCC1569 [1]),cell number (TDF [2]),H1.0 immunofluorescence intensity (TDF [3]),H1.0 immunofluorescence intensity (HCC1569 [4])
NCCCCC(NC(CCc1ccccc1)C(=O)O)C(=O)N1CCCC1C(=O)O (centres undefined) [Lisinopril],105,99.8,97.2 (inactive),98.8 (inactive)
COc1cc2c(cc1-c1c(C)noc1C)ncc1[nH]c(=O)n([C@H](C)c3ccccn3)c12,75,66.3,138 (active),218 (active)
CC(C)NCC(O)COc1cccc2ccccc12 (centres undefined) [Propranolol],102,106,94.7 (inactive),108 (inactive)
CC(C)(CN1C(=O)C(Cl)=C(Cl)C1=O)CN1C(=O)C(Cl)=C(Cl)C1=O,86.4,101,89.8 (inactive),124 (inactive)
Cc1ccc(S(=O)(=O)N2c3ccccc3Oc3ccccc32)cc1 [10-[(4-methylphenyl)sulfonyl]-10H-phenoxazine],53.5,11.3,161 (active),154 (active)
CC(C)CC(NC(=O)C(Cc1c[nH]c2ccccc12)NC(=O)C(Cc1ccc(O)cc1)NC(=O)C(CO)NC(=O)C(Cc1c[nH]c2ccccc12)NC(=O)C(Cc1cnc[nH]1)NC(=O)C1CCC(=O)N1)C(=O)NC(CCCN=C(N)N)C(=O)N1CCCC1C(=O)NCC(N)=O (centres undefined) [Triptorelin],107,89.6,97.7 (inactive),103 (inactive)
CN(C)[C@@H]1CCc2[nH]c3ccc(NC(=O)c4ccc(F)cc4)cc3c2C1.Cl,99.2,90.8,94.9 (inactive),114 (inactive)
C=C(C)C1CCC2(C(=O)O)CCC3(C)C(CCC4C5(C)CCC(O)C(C)(C)C5CCC43C)C12 (centres undefined) [Betulinic acid],101,108,96.3 (inactive),97 (inactive)
Cc1coc2c1C(=O)C(=O)c1c-2ccc2c1CCCC2(C)C [Tanshinone IIA],85.3 ± 2.9,45.7 ± 6,113 (inactive),114 (inactive)
OCC1OC(n2cnc3c(NC4CCCCC4)ncnc32)C(O)C1O (centres undefined) [N6-Cyclohexyladenosine],100,105,97.9 (inactive),92.8 (inactive)
"c1cc(-c2cnn3cc(-c4ccc(OCCN5CCCCC5)cc4)cnc23)ccn1 [AMPK Inhibitor,                  Compound C]",102,102,85.8 (inactive),106 (inactive)
COc1cc2c(cc1OC)C1C(=O)c3ccc4c(c3OC1CO2)C=CC(C)(C)O4 (centres undefined) [Degeulin],72.6,76.5,106 (inactive),121 (inactive)
C#CC1(O)CCC2C3C(C)CC4=C(CCC(=O)C4)C3CCC21C (centres undefined) [Tibolone],100,96.7,102 (inactive),110 (inactive)
C(=Cc1ccccc1)CN1CCN(C(c2ccccc2)c2ccccc2)CC1 [Cinnarizine],74.9,74.1,106 (inactive),101 (inactive)
CC(=O)Nc1ccc(NC(=S)NC(=O)c2ccc(C(C)(C)C)cc2)cc1 [p53 Activator (Tenovin-1)],96.5,91.1,104 (inactive),153 (active)
C[N+](C)(C)CCOC(=O)CCC(=O)OCC[N+](C)(C)C [Succinylcholine],100,101,99.9 (inactive),101 (inactive)
"CCCCCCCCCCCCCCCCn1cc[n+](Cc2ccccc2)c1C.[I-] [eEF-2 Kinase Inhibitor, NH125]",36.6,38.9,152 (active),101 (inactive)
CC(C)=CCCC(C)=CCOc1ccc2ccc(=O)oc2c1 [Auraptene],105,103,103 (inactive),97.1 (inactive)
CCCCCCCCCCCCCCCCn1cc[n+](Cc2ccccc2)c1C.[I-],99.1,103,103 (inactive),106 (inactive)
C=CCN1CCc2cc(O)c(O)cc2C(c2ccccc2)C1 (racemic),101,108,90.9 (inactive),101 (inactive)
C=CC(N)CCC(=O)O (racemic),92.9,99,97.3 (inactive),107 (inactive)
"COc1cc(C(=O)c2ccc3ncccc3c2)cc(OC)c1OC [quinolin-6-yl(3,4,5-trimethoxyphenyl)methanone]",59.6,8.78,209 (active),167 (active)
"N[C@@H](Cc1ccc(O)c(O)c1)C(=O)O [L-3,4-Dihydroxyphenylalanine]",100,105,89.7 (inactive),90 (inactive)
OCc1cc(C(O)CNCCCCCCOCCCCc2ccccc2)ccc1O (centres undefined) [Salmeterol],90.4,100,110 (inactive),132 (inactive)
Clc1ccc(C(Cn2ccnc2)OCc2csc3c(Cl)cccc23)c(Cl)c1.O=[N+]([O-])O (centres undefined),88.9,100,96.8 (inactive),119 (inactive)
